For experiment [1], the system named is Wnt5a (protein binding on small-molecule microarray). As to the kind of experiment: Wnt5a binders on small-molecule microarray, primary screen, biophysical, 635/667 nm fluorescence (AID 1142).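 Also: fluorescence read at 667 nm with signal to noise per printed feature.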 The settings on record: 635 nm fluorescence, higher = more signal.
Experiment [2] in a line: cell viability in Huh7 cells, primary screen, cytotoxicity control for HCV replication inhibitor project, CellTiter-Glo luminescence, basal, 48 h (AID 1143).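 Also: Huh7 hepatoma cells carrying a hepatitis C replication reporter with no stimulus; test concentration not given here.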 The settings on record: Huh7 HCV replicon, higher = more signal, called active from +8 up or from −8 down. (In ATP-based viability assays light output follows the ATP content of the culture.)
Experiment [3] in a line: P. aeruginosa biofilm formation inhibitors, primary screen, PAO1 strain, BacTiter-Glo luminescence, LB-PBS (AID 1144). The settings on record: 12 h, higher = more signal.
A short description of experiment [4]: CREB reporter modulators without forskolin, primary screen, cell-based, PC12, CRE-LacZ reporter, unstimulated (AID 1145). The settings on record: no forskolin, luminescence, 4.5 h, higher = more signal, called active from +8 up or from −8 down.
The nature of experiment [5]: CREB reporter modulators under forskolin, primary screen, cell-based, PC12, CRE-LacZ reporter, forskolin-stimulated (AID 1146).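 Also: PC12 cells with 6xCRE LacZ reporter stimulated by forskolin 10 µM; beta-galactosidase reporter signal reflecting CREB driven transcription.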 The settings on record: luminescence, 4.5 h, higher = more signal, called active from +8 up or from −8 down.
In experiment [6] the target is Streptavidin (Streptomyces avidinii) (UniProt P22629). As to the kind of experiment: streptavidin binders on small-molecule microarray, primary screen, artefact control for SMM compound annotation, biophysical, 635/667 nm fluorescence (AID 1147).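 Also: signal reflects streptavidin binding to arrayed compounds as a control protein.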 As to conditions: streptavidin binding, higher = more signal.
Sequence of Streptavidin (Streptomyces avidinii) (P22629 whole entry, looked up): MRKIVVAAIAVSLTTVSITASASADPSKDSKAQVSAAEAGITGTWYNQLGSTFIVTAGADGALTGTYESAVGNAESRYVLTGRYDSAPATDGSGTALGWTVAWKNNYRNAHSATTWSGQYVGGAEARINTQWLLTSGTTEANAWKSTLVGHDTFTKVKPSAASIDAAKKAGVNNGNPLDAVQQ
The nature of experiment [7]: small-molecule binders of probe aInhba, primary screen, biochemical, small-molecule microarray, 635/667 nm fluorescence (AID 1148).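 Also: score merges 667nm spot fluorescence with signal-to-noise for antibody binding to printed compounds.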 As to conditions: higher = more signal.
For experiment [8], the target named is Torsin-1A (Homo sapiens) (UniProt O14656). As to the kind of experiment: torsin A binders from cell lysate, primary screen, small-molecule microarray, wild-type, 635/667 nm (AID 1149). As to conditions: COS7 hTOR1A-WT lysate, 635 nm fluorescence, higher = more signal.
Sequence of Torsin-1A (Homo sapiens) (O14656 whole entry, looked up): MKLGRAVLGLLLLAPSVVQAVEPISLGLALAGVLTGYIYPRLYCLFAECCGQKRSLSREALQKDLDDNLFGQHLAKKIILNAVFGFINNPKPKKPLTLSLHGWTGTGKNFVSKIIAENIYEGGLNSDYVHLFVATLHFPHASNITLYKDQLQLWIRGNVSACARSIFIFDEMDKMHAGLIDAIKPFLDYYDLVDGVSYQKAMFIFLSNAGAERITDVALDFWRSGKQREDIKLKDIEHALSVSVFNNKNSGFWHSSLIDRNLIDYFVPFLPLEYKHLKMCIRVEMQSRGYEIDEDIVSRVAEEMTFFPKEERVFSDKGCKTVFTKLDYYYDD
The target is the same in experiment [9]. As to the kind of experiment: small-molecule binders of mutant TOR1A in lysate, primary screen, cell lysate, small-molecule microarray, COS7 lysate, 635/667 nm fluorescence (AID 1150).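 Also: score pools 667 nm emission and signal to noise measuring lysate protein binding.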 As to conditions: COS7 hTOR1A mutant lysate, 635 nm fluorescence, higher = more signal.
Experiment [10] concerns Sonic hedgehog protein (Shh). As to the kind of experiment: small-molecule binders of Shh protein, primary screen, biochemical, small-molecule microarray, 635/667 nm fluorescence (AID 1151).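 Also: Shh protein binding to compounds spotted on small-molecule microarray slides; score combines spot fluorescence intensity with signal-to-noise across triplicate slides.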 As to conditions: small-molecule microarray binding, 635 nm fluorescence; higher = more signal.

The structures appear in SMILES notation. Calls of active or inactive are those of the source. Unless noted, no rule for the calls is given here.

With `CN(C)CCCCNC(=O)[C@H]1C[C@H]2C(=O)N3CCC[C@H]3C(=O)N2[C@H]1c1ccc(O)cc1`, the composite z-score in experiment [1] was -1; in [6], -1.34; in experiment [7], -0.643; in experiment [8], -1.3; in experiment [9], -1.04; in experiment [10] it was -0.229. The z-score was -2.49 (inactive) in experiment [2], -1.5 (inactive) in experiment [3], -0.667 (inactive) in experiment [4] and -0.942 (inactive) in experiment [5].

Regarding `CCOC(=O)C[C@H]1[C@H](OC(=O)c2ccc(C(=O)c3ccccc3)cc2)[C@@H](NC(=O)c2ccc3ccccc3c2)c2cc(OCCCO)ccc2N1C(=O)c1ccccc1`, the composite z-score in [1] was 0.173; in [6] it was 0.849; in experiment [7] it was -0.105; in experiment [8], 0.196; in experiment [9] it was 0.321; in experiment [10], 0.867. Besides, the z-score in experiment [2] is -0.0506 (inactive); in experiment [3], -0.0382 (inactive); in [4] it was 0.0777 (inactive); in experiment [5], -0.506 (inactive).

Turning to `CCN(CC)c1ccc(N2CC=CC34O[C@@H]5/C=C\CCC(C)OC(=O)C5[C@H]3C(=O)N(CCO)[C@@H]4C2=O)cc1` (stereo not given in full), the composite z-score in experiment [1] is -0.442; in experiment [6] it was -0.21; in experiment [7] it was -0.0774; in experiment [8], -1.12; in experiment [9], -1.25; in experiment [10], 0.414. For the same compound, the z-score in [2] was -1.33 (inactive); in experiment [3], 0.655 (inactive); in [4] it was 0.195 (inactive); in [5], -0.295 (inactive).

Turning to `COc1ccc(NN2C(C(O)c3ccco3)C=CC3C(=O)N(C4CCCCC4)C(=O)C32)cc1` (stereo not given), the composite z-score amounted to 0.495 in experiment [1]; 0.965 in experiment [6]; 0.0471 in experiment [7]; 0.95 in [8]; 1.1 in [9]; 1.28 in experiment [10]. Besides, the z-score in experiment [2] was -0.829 (inactive); in [3] it was -0.522 (inactive); in experiment [4], 0.323 (inactive); in [5] it was 0.565 (inactive).

In the case of `CC(C)(C)OC(=O)CC[C@@]1(C(=O)O)N=C(c2ccc(OCCCO)cc2)O[C@@H]1c1ccccc1`, the composite z-score is -0.181 in experiment [1]; 0.0425 in experiment [6]; 0.0154 in experiment [7]; 0.961 in experiment [8]; 0.694 in experiment [9]; -0.736 in experiment [10]. Moreover, the z-score is -0.97 (inactive) in [2], -0.335 (inactive) in experiment [3], -0.94 (inactive) in experiment [4] and -0.374 (inactive) in experiment [5].

Turning to `CN(C)C(=O)[C@]1(CCC(=O)OC(C)(C)C)N=C(c2ccc(OCCCO)cc2)O[C@@H]1c1ccccc1`, the composite z-score was 0.677 in experiment [1]; -0.092 in experiment [6]; -0.0791 in [7]; 0.69 in experiment [8]; 2.2 in experiment [9]; -0.857 in [10]. Moreover, the z-score in experiment [2] is 0.325 (inactive); in experiment [3] it was 1.02 (inactive); in experiment [4], 0.493 (inactive); in experiment [5], 0.524 (inactive).

With `COc1cc(OC)c(C(O)C2C=CC3C(=O)N(c4ccccc4)C(=O)C3N2Nc2ccc(C#N)cc2)cc1Br` (stereo not given), the composite z-score in experiment [1] was 0.507; in experiment [6], 1.9; in [7], 0.451; in experiment [8] it was 0.367; in [9], 0.99; in experiment [10] it was -0.186. In addition, the z-score was 0.411 (inactive) in [2], -0.245 (inactive) in experiment [3], 2.17 (inactive) in experiment [4] and -0.475 (inactive) in experiment [5].

With `CC(C)CNC(=O)[C@@]1(c2ccc([N+](=O)[O-])cc2)CC(=O)N(C2CCCCC2)[C@@H]1c1ccc(CO)cc1I`, the composite z-score in experiment [1] is -0.067; in experiment [6] it was -0.018; in experiment [7] it was 0.0633; in experiment [8], -0.149; in [9], 0.0482; in experiment [10], 0.425. Moreover, the z-score was -4.13 (inactive) in experiment [2], 0.363 (inactive) in experiment [3], 0.324 (inactive) in [4] and 1.65 (inactive) in [5].

Take `NC(=O)N1C(=O)C2C(C1=O)C1C=C(CCCO)C2C(c2cccs2)N1Cc1cc2c(cc1Br)OCO2` (stereo not given): the composite z-score was -0.25 in experiment [1]; 1.13 in experiment [6]; -0.0983 in experiment [7]; -0.164 in experiment [8]; 0.279 in [9]; 0.0313 in experiment [10]. For the same compound, the z-score in experiment [2] is -0.477 (inactive); in experiment [3], -0.584 (inactive); in experiment [4], 0.424 (inactive); in experiment [5] it was -0.298 (inactive).

With `COCCOC(=O)N1C(=O)[C@@]2(c3cc(C#CC4=CCCCC4)ccc31)[C@H](c1ccccc1OCCO)N1[C@H](c3ccccc3)[C@H](c3ccccc3)OC(=O)[C@H]1[C@@H]2C(=O)N1CCc2cc(OC)c(OC)cc2C1`, the composite z-score in experiment [1] is 0.316; in experiment [6], -0.0953; in [7], -0.305; in experiment [8] it was -0.148; in [9], 0.536; in experiment [10], 1.79. Also, the z-score in [2] was -1.93 (inactive); in [3], -0.455 (inactive); in experiment [4], 1.03 (inactive); in [5], 0.904 (inactive).

For the compound `C=CC[C@@]1(C(=O)N2CCCCC2)N=C(c2ccc(OCCCO)cc2)O[C@@H]1c1ccccc1`, the composite z-score is 0.18 in experiment [1]; 0.0319 in [6]; 0.411 in experiment [7]; 0.521 in experiment [8]; 1.22 in experiment [9]; -0.229 in experiment [10]. Besides, the z-score in [2] was -3.63 (inactive); in [3], 0.222 (inactive); in [4] it was 1.5 (inactive); in [5] it was -0.134 (inactive).

In the case of `COCCCNC(=O)[C@@]1(Sc2ccc(C)cc2)CC(=O)N(Cc2cc(C(F)(F)F)cc(C(F)(F)F)c2)[C@@H]1c1ccc(CO)cc1`, the composite z-score in experiment [1] is 0.0054; in [6], 0.072; in experiment [7], 0.0111; in experiment [8], 1.27; in [9] it was 0.389; in experiment [10] it was 1.68. The z-score in [2] is -0.418 (inactive); in experiment [3] it was 0.126 (inactive); in [4], 0.506 (inactive); in experiment [5], -1.15 (inactive).

Consider `O=C(O)[C@H](Cc1ccccc1)n1cc(-c2ccccn2)nn1`, for which the composite z-score is 0.0676 in [1]; 0.303 in experiment [6]; -0.0645 in experiment [7]; 0.307 in experiment [8]; 0.407 in experiment [9]; 0.506 in [10]. For the same compound, the z-score in [2] was -0.437 (inactive); in [3] it was -0.0406 (inactive); in [4], 0.688 (inactive); in experiment [5], -0.377 (inactive).

`CCCCC(=C=CC[C@@H](O)c1ccc(OCCO)cc1)C[C@@H](O)COCc1ccccc1`: the composite z-score in [1] was 0.511; in experiment [6] it was -0.476; in experiment [7] it was -0.203; in [8] it was 0.611; in [9] it was 0.699; in experiment [10] it was 1.38. In addition, the z-score in experiment [2] is -2.32 (inactive); in [3], -0.656 (inactive); in experiment [4], 12.1 (active); in experiment [5], -1.48 (inactive).

Take `O=C1c2ccccc2[C@](Cc2ccccc2I)(C(=O)NCCN2CCOCC2)[C@H](c2ccc(CO)cc2)N1Cc1ccccc1`: the composite z-score in experiment [1] is 0.265; in experiment [6], 1.17; in [7], 0.444; in experiment [8], 0.0373; in experiment [9], 0.802; in experiment [10] it was 1.21. The z-score in experiment [2] is -1.98 (inactive); in experiment [3], 0.536 (inactive); in experiment [4], 0.649 (inactive); in experiment [5] it was 0.413 (inactive).

Source of the values: PubChem BioAssay.
